Out of some 2,400 compounds screened, about 220 (9.2%) were called active.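 How the source made its calls: active means signal change above the mean of dofetilide-free buffer controls plus 3 SD, so a positive margin; inactive means the rest.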 This excerpt belongs to a sample that is enriched for actives.

A short description of this assay: nonspecific flux effects in parental CHO-K1, confirmation, counter-screen for hERG block protection project, cell-based, CHO-K1 parental line, FluxOR thallium flux (AID 1839).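 Further: compounds applied alone with no dofetilide to cells lacking hERG.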 As to conditions: CHO-K1 parental cells, FluxOR thallium flux fluorescence; at 10 µM.
As for `Cc1[nH]c(=S)sc1Cc1ccc(Cl)c(Cl)c1`, the signal change vs control minus 3*SD hit threshold (margin above threshold, higher = more increase) was -29.6% (inactive).

As for `COCC1CCCN(C(=O)c2ccc3oc(C(C)C)nc3c2)C1` (stereo unspecified), the signal change vs control minus 3*SD hit threshold (margin above threshold, higher = more increase) is -17.8% (inactive).

As for `COC(=O)c1sc(NC(=S)NC(=O)c2ccc(C)cc2)nc1C`, the signal change vs control minus 3*SD hit threshold (margin above threshold, higher = more increase) was -19.1% (inactive).

As to `CC1CCCCC1n1c(=S)[nH]c2ccccc2c1=O` (stereo unspecified), the signal change vs control minus 3*SD hit threshold (margin above threshold, higher = more increase) is -13.4% (inactive).

Take `Cc1[nH]n(-c2cccc3ccccc23)c(=O)c1/C=N/c1sc2c(c1C#N)CCC2`: the signal change vs control minus 3*SD hit threshold (margin above threshold, higher = more increase) was -19.1% (inactive).

As for `O=C(NC(=S)Nc1ccc(C(F)(F)F)cc1)c1csnn1`, the signal change vs control minus 3*SD hit threshold (margin above threshold, higher = more increase) was 48.4% (active).

Turning to `CC1(C)CC2CC(C)(CN2C(=S)NC(=O)c2ccccc2Cl)C1` (stereo unspecified), the signal change vs control minus 3*SD hit threshold (margin above threshold, higher = more increase) was -14.7% (inactive).

For `O=C(NC(=S)NCCc1ccc(Cl)cc1)c1ccco1`, the signal change vs control minus 3*SD hit threshold (margin above threshold, higher = more increase) is -21.7% (inactive).

On to `COc1cccc2sc(Nc3nc(-c4ccccn4)cs3)nc12`, for which the signal change vs control minus 3*SD hit threshold (margin above threshold, higher = more increase) was -29.4% (inactive).

As to `O=C(Nc1cccnc1)c1cc(-c2cccs2)on1`, the signal change vs control minus 3*SD hit threshold (margin above threshold, higher = more increase) was -26.5% (inactive).

Regarding `CC1CCc2c(sc(NS(=O)(=O)c3ccccc3)c2C(=O)OC(C)C)C1` (stereo unspecified), the signal change vs control minus 3*SD hit threshold (margin above threshold, higher = more increase) is 5.8% (active).

Consider `NC(=O)C1CCN(C(=O)c2cc3c(s2)CCCC3)CC1`, for which the signal change vs control minus 3*SD hit threshold (margin above threshold, higher = more increase) is -20.8% (inactive).

For the molecule `Cc1ccnc(N2CCC(C(=O)Nc3ccc(Oc4ccccc4)cc3)CC2)n1`, the signal change vs control minus 3*SD hit threshold (margin above threshold, higher = more increase) is -28.4% (inactive).

On to `O=C(NCC(c1cccs1)N1CCOCC1)c1cc(S(=O)(=O)N2CCOCC2)ccc1F` (stereo unspecified), for which the signal change vs control minus 3*SD hit threshold (margin above threshold, higher = more increase) was -28.4% (inactive).

In the case of `S=c1[nH]c(-c2ccc(Cl)cc2)cs1`, the signal change vs control minus 3*SD hit threshold (margin above threshold, higher = more increase) was 61.6% (active).

Take `CCCCSc1nnc(CCC)n1N`: the signal change vs control minus 3*SD hit threshold (margin above threshold, higher = more increase) is -30.7% (inactive).

For `COc1ccc(NC(=O)C2CC3CCC2C3)c(OC)c1` (stereo unspecified), the signal change vs control minus 3*SD hit threshold (margin above threshold, higher = more increase) was -22.3% (inactive).

As to `Cc1cc(-c2cccnc2)c(C#N)c(SCc2cccc(F)c2)n1`, the signal change vs control minus 3*SD hit threshold (margin above threshold, higher = more increase) is -37.3% (inactive).

For `COC(=O)CSc1nc(N2CCCCC2)c2c(c1C#N)CCCC2`, the signal change vs control minus 3*SD hit threshold (margin above threshold, higher = more increase) was -8.9% (inactive).

`CCCCNC(=O)c1onc(CSc2nc3ccccc3[nH]2)c1C(=O)NCCCC`: the signal change vs control minus 3*SD hit threshold (margin above threshold, higher = more increase) was -27.7% (inactive).

As for `O=C(COc1ccccc1Cl)NC(=S)Nc1ccccc1N1CCCC1`, the signal change vs control minus 3*SD hit threshold (margin above threshold, higher = more increase) is -25.7% (inactive).

Regarding `CCOC(=O)C1=C(N)Oc2cc(O)ccc2C1c1cccnc1` (stereo unspecified), the signal change vs control minus 3*SD hit threshold (margin above threshold, higher = more increase) is -22.5% (inactive).

Take `COc1ccc(C(=O)N(CN2CCCC2=O)c2ccc(C)cc2)cc1`: the signal change vs control minus 3*SD hit threshold (margin above threshold, higher = more increase) is -4.3% (inactive).

`Cc1ccc(NC(=O)C2C3CCC(O3)C2C(=O)O)cc1C` (stereo unspecified): the signal change vs control minus 3*SD hit threshold (margin above threshold, higher = more increase) was -26% (inactive).

For the molecule `Nn1c(SCC(=O)Nc2ccc(OC(F)F)cc2)nnc1-c1ccco1`, the signal change vs control minus 3*SD hit threshold (margin above threshold, higher = more increase) is -27% (inactive).

`Cc1cccc(-n2cc(-c3ccccc3)[nH]c2=S)c1`: the signal change vs control minus 3*SD hit threshold (margin above threshold, higher = more increase) was -28% (inactive).

With `CCC1(c2ccccc2)NC(=S)N(c2ccc(C)cc2)N1` (stereo unspecified), the signal change vs control minus 3*SD hit threshold (margin above threshold, higher = more increase) is 48.2% (active).

Turning to `COc1ccc(NC(=O)C(=O)NNC(=O)COc2ccc(Cl)cc2)c(OC)c1`, the signal change vs control minus 3*SD hit threshold (margin above threshold, higher = more increase) is -0.4% (inactive).

In the case of `Cc1nnc(SCc2cc(=O)oc3cc(O)ccc23)n1Cc1ccccc1`, the signal change vs control minus 3*SD hit threshold (margin above threshold, higher = more increase) was -27.2% (inactive).

Consider `CC(NC(=O)c1ccncc1)C(C)(C)C` (stereo unspecified), for which the signal change vs control minus 3*SD hit threshold (margin above threshold, higher = more increase) is -25.4% (inactive).

With `CCOC(=O)C1=NN(C(=O)c2cccc(Br)c2)C(O)(C(C)(C)C)C1` (stereo unspecified), the signal change vs control minus 3*SD hit threshold (margin above threshold, higher = more increase) was 49.8% (active).

Regarding `CC(C)Oc1cc(S(=O)(=O)N2CCCCC2)ccc1N`, the signal change vs control minus 3*SD hit threshold (margin above threshold, higher = more increase) was -27.8% (inactive).

Take `C=CCN(CC=C)C(=S)NC(=O)c1ccc(C)c(Br)c1`: the signal change vs control minus 3*SD hit threshold (margin above threshold, higher = more increase) was 48.9% (active).

Consider `Cc1ccc(C(=C2C3C=CC2C2C(=O)NC(=O)C32)c2ccc(C)cc2)cc1` (stereo unspecified), for which the signal change vs control minus 3*SD hit threshold (margin above threshold, higher = more increase) was -28.1% (inactive).

`CCCCOC(=O)c1ccc(NC(=S)NC(=O)c2c(Cl)cnn2C)cc1`: the signal change vs control minus 3*SD hit threshold (margin above threshold, higher = more increase) is -18.6% (inactive).

For `O=S(=O)(Nc1ccc(Cc2ccncc2)cc1)c1ccc(Cl)c(Cl)c1`, the signal change vs control minus 3*SD hit threshold (margin above threshold, higher = more increase) is -33.7% (inactive).

Take `CCC(C)c1ccccc1NC(=S)NC(=O)c1ccco1` (stereo unspecified): the signal change vs control minus 3*SD hit threshold (margin above threshold, higher = more increase) is 40% (active).

Turning to `NC(=O)C1CCN(C(=O)CCC(=O)c2ccc(F)cc2)CC1`, the signal change vs control minus 3*SD hit threshold (margin above threshold, higher = more increase) is -28.7% (inactive).

For `CCN1C(=O)/C(=C/c2ccc(C)s2)NC1=S`, the signal change vs control minus 3*SD hit threshold (margin above threshold, higher = more increase) is 1.1% (active).

With `Cc1ccc(C(=O)N/N=C(/CC(=O)c2cccs2)C(F)(F)F)cc1`, the signal change vs control minus 3*SD hit threshold (margin above threshold, higher = more increase) was -22.1% (inactive).

Consider `Cc1ccc(NC(=O)c2c([N+](=O)[O-])c(C(C)(C)C)nn2C)cc1`, for which the signal change vs control minus 3*SD hit threshold (margin above threshold, higher = more increase) is -22.3% (inactive).

With `O=C(CSc1nc(N2CCCCC2)nc(N2CCCCC2)n1)c1ccccc1`, the signal change vs control minus 3*SD hit threshold (margin above threshold, higher = more increase) is -13.7% (inactive).

As to `O=C1N2CCSC2=NC1(NS(=O)(=O)c1ccccc1)C(F)(F)F` (stereo unspecified), the signal change vs control minus 3*SD hit threshold (margin above threshold, higher = more increase) was -19% (inactive).

With `S=c1nc(C2CCCCC2)[nH]c2ccccc12`, the signal change vs control minus 3*SD hit threshold (margin above threshold, higher = more increase) is -20.4% (inactive).

Regarding `C/C(=N\NC(=S)Nc1c(C)cccc1C)c1cc2ccccc2o1`, the signal change vs control minus 3*SD hit threshold (margin above threshold, higher = more increase) was -26% (inactive).

For the molecule `Oc1c(Cl)cc(Cl)cc1Sc1cc(Cl)cc(Cl)c1O`, the signal change vs control minus 3*SD hit threshold (margin above threshold, higher = more increase) is 53.5% (active).

On to `CN(C)/C=C/C(=O)c1ccc(Cl)cc1Cl`, for which the signal change vs control minus 3*SD hit threshold (margin above threshold, higher = more increase) is -23.8% (inactive).

`O=C(O)COc1ccccc1/C=C1\SC(=S)N(NC(=O)c2ccccc2O)C1=O`: the signal change vs control minus 3*SD hit threshold (margin above threshold, higher = more increase) is -20.5% (inactive).

For the molecule `S=c1[nH]c(-c2cccs2)cn1-c1ccccc1`, the signal change vs control minus 3*SD hit threshold (margin above threshold, higher = more increase) is -21.8% (inactive).

`CCc1ccc2[nH]c(=O)c(-c3ccccc3)c(O)c2c1`: the signal change vs control minus 3*SD hit threshold (margin above threshold, higher = more increase) is -28.9% (inactive).

As to `Cc1nn(-c2ccccc2)c(Cl)c1/C=C1\SC(=S)NC1=O`, the signal change vs control minus 3*SD hit threshold (margin above threshold, higher = more increase) is 26.5% (active).

As to `COc1ccc(/C(C)=N/Nc2ccc(C(=O)O)cc2)c(OC)c1`, the signal change vs control minus 3*SD hit threshold (margin above threshold, higher = more increase) is -36.2% (inactive).

As to `CCc1ccc(NC(=O)C(=O)NNC(=O)c2cccc(OC)c2)cc1`, the signal change vs control minus 3*SD hit threshold (margin above threshold, higher = more increase) was 41.3% (active).

As to `Cc1nn(C)c(C(=O)NC(=S)Nc2ccc([N+](=O)[O-])cc2)c1Cl`, the signal change vs control minus 3*SD hit threshold (margin above threshold, higher = more increase) is -13.2% (inactive).

In the case of `C=CCn1c(=S)[nH]c2cc(-c3ccccc3)sc2c1=O`, the signal change vs control minus 3*SD hit threshold (margin above threshold, higher = more increase) is -25.2% (inactive).

For the molecule `Cc1ccc(-c2n[nH]c(=S)nc2-c2ccc(C)cc2)cc1`, the signal change vs control minus 3*SD hit threshold (margin above threshold, higher = more increase) is -27.5% (inactive).

For the molecule `Cc1cccc(C)c1NC(=S)NC(=O)c1ccc(Br)o1`, the signal change vs control minus 3*SD hit threshold (margin above threshold, higher = more increase) is 18.7% (active).

Consider `CCOC(=O)c1sc(=S)n2c1[nH]c(=O)c1ccc(C(=O)OC)cc12`, for which the signal change vs control minus 3*SD hit threshold (margin above threshold, higher = more increase) is 27.7% (active).

Regarding `O=C(CCc1nc(-c2ccccc2)no1)N1CCCC1`, the signal change vs control minus 3*SD hit threshold (margin above threshold, higher = more increase) was -26.5% (inactive).

Regarding `CCCOc1ccc(C(=O)NNC(=S)NC(=O)c2ccccc2)cc1`, the signal change vs control minus 3*SD hit threshold (margin above threshold, higher = more increase) was -44.9% (inactive).

On to `CCC1CCc2c(sc(NC(=O)C3CC=CCC3C(=O)O)c2C#N)C1` (stereo unspecified), for which the signal change vs control minus 3*SD hit threshold (margin above threshold, higher = more increase) is -5.5% (inactive).

(Values after PubChem BioAssay AID1839 (Johns Hopkins Ion Channel Center, 2009).)
